From PubChem
The list is not random: actives were taken first. Their share in the collection is about 0.47%.
UDG counterscr – UDG inhibition counter-screen | FRET deamination/UDG coupled assay, UDG read, 4 h | Potency, µM (series often up to 115 µM), inactives show at the highest dose activity change, negative = inhibition, actives largely listed as inhibitors | 91,000 tested, 0.14% active | AID 1347430; further: nearly all actives have a fitted effect of over 65% in size
AID inhibitor – inhibitors of human activation induced cytidine deaminase; Q9GZX7; AID deamination FRET fluorescence, UDG-coupled, 4 h; 91,000 tested, 0.32% active; AID 1347428; Potency, µM (series often up to 115 µM), actives largely listed as inhibitors; further: nearly all actives have a fitted effect of over 25% in size
Target sequence (Q9GZX7 whole entry, looked up): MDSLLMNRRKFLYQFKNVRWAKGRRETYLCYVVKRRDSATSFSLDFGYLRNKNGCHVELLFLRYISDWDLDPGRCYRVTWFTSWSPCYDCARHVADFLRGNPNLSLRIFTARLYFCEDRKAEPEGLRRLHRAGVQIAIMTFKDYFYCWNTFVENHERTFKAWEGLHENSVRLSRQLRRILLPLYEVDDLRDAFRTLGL
The depositor's hits bear a star; i = inactive; ? = inconclusive; [ ] = another dose, or the depositor's remark. The call rests on the fitted dose curve; in most records, active means well fitted curve in the direction sought with a large enough effect; inconclusive means small, poorly fitted or top-dose-only effect, or another doubt; inactive means no such curve, though single readings can be large; an effect the other way counts as inactive or inconclusive. On the % scale 0 is the no-effect control and ±100 the full control effect; potency means the concentration at half of the fitted maximal effect.

SMILES	UDG counterscr	AID inhibitor
Cc1c(C(=O)N(C)C)sc2c1c(=O)n(-c1ccc(F)cc1)c(=O)n2Cc1ccccc1C#N	89.1µM*	i
Cc1occc1-c1nnc(SCc2cc3c(cc2Br)OCCO3)n1C	0.6%	i
O=C(NCc1ccc(CN2CCCCC2)cc1)c1ccc(C(F)(F)F)nc1	-2.9%	i
CCc1ccc(-n2c(=O)c3c(C)c(C(=O)N(C)C)sc3n(Cc3ccccc3F)c2=O)cc1	0.0%[57.5 µM]	i
CCCN(CCC)CC(O)Cn1cc(/C=C/C(=O)c2ccc(Br)cc2)c2ccccc21 (stereo unspecified)	-3.8%	i
c1ccc(-c2ccc(CNCCCn3ccnc3)cc2)cc1	7.6%	i
COc1cc2c(=O)c(C(=O)c3ccc(C)c(C)c3)cn(Cc3ccccc3)c2cc1OC	-11.4%	?
COc1cccc(C(=O)N(Cc2ccc(C)o2)C2CCS(=O)(=O)C2)c1 (stereo unspecified)	6.1%	i
Cc1cccc(N2CCN(C(=O)C(C)n3nc(C)n4c(cc5occc54)c3=O)CC2)c1C (stereo unspecified)	-18.2%	?
CCc1ccc(C(=O)c2cn(CC(=O)Nc3ccc(F)c(F)c3)c3cc(OC)c(OC)cc3c2=O)cc1	-16.8%	i
COc1ccc(-c2nc3c(c(SCC(=O)Nc4cccc(O)c4)n2)Cc2c(CO)cnc(C)c2O3)cc1	-14.9%	44.7µM*
CCOc1ccccc1N1CCN(CC(=O)Nc2cc(Cl)ccc2Cl)CC1	-9.4%	i
COc1ccccc1OCCCSc1nc(-c2ccc(C(C)(C)C)cc2)nc2cc(=O)[nH]n12	0.8%	?
CCOc1ccccc1NC(=O)C(C)Sc1nc(-c2ccccc2)c(C#N)c(=O)[nH]1 (stereo unspecified)	7.3%	35.5µM*
Cc1ccc(C)c(C(=O)CSc2nc(-c3ccccc3)nc3c2CCCC3)c1	-0.4%	i
CC(=O)NC12CC3CC(C1)CC(C(=O)N1CCC(CCc4ccc(C)cc4)CC1)(C3)C2	-11.5%	i
COc1cc(OC)c(N(C)C(=O)c2cc3c(s2)-c2ccccc2OC3)cc1Cl	-6.0%	i
COc1ccc(CNC(=O)Nc2ccc3c(c2)N(C)C(=O)c2ccccc2S3)cc1OC	3.6%[57.5 µM]	89.1µM*
CCCNC(=O)c1cnn2c(C)c(Cc3c(C)cc(C)cc3C)c(C)nc12	-10.0%	39.8µM*
O=C(O)C(c1c[nH]c2cc(F)ccc12)N1CCN(CCOc2ccc(Cl)cc2)CC1 (stereo unspecified)	-13.9%	i
Cc1ccc(-n2c(SCC(N)=O)nc3c(c2=O)C2(CCCC2)Cc2ccccc2-3)cc1	79.4µM*	i
COC(=O)NC(NC(=O)OC)c1ccc(Br)cc1	-6.5%	i
COc1ccccc1-n1c(SCC(N)=O)nc2c(c1=O)C1(CCCCC1)Cc1ccccc1-2	-11.0%	i
COc1ccc(CNCCC(c2ccc3c(c2)OCO3)c2ccccc2OC)cc1 (stereo unspecified)	-14.8%	50.1µM*
Cc1ccc(S(=O)(=O)C(CNC(=O)COc2ccccc2)c2cccs2)cc1 (stereo unspecified)	-27.8%	44.7µM*
SMILES	UDG counterscr	AID inhibitor
CN1C(=O)Cc2cc(S(=O)(=O)CCC(=O)N3CCN(c4ccc(Cl)cc4)CC3)ccc21	89.1µM*	i
CCCCOc1ccc(C(=O)N(Cc2ccc(C(C)C)cc2)C2CCS(=O)(=O)C2)cc1 (stereo unspecified)	-9.8%	25.1µM*
COc1ccccc1N1CCN(C(=O)c2cn(CC(C)C)c(=O)c3c2c2ccccc2n3C)CC1	-5.2%	i
CCc1ccc(C(=O)c2cn(Cc3ccc(F)cc3)c3cc(OC)c(OC)cc3c2=O)cc1	-24.1%	35.5µM*
CCCCNC(=O)c1cnn2c(C)c(Cc3c(C)cc(C)cc3C)c(C)nc12	-27.6%	?
COc1ccc(-n2c(=O)c3c4c(sc3n(Cc3ccc(C(C)(C)C)cc3)c2=O)CCC4)c(OC)c1	?	35.5µM*
Cc1ccccc1-c1noc(CSc2nnc(Cc3ccccc3)n2-c2ccc(F)cc2)n1	?	20µM*
CCC(C(=O)NCc1cccc(Br)c1)n1nc(C)c2c(C)n(-c3ccccc3)nc2c1=O (stereo unspecified)	-19.4%	?
CC(C)(C)CC(=O)NCCC1=CCCCC1	-0.6%	i
Cc1oc(-c2ccccc2Cl)nc1CS(=O)(=O)CC(=O)NC(C)c1ccccc1 (stereo unspecified)	-14.7%	?
Cc1c(C(=O)O)cccc1-n1cccc1	-7.4%	i
Cc1ccc(-n2ncc(C(=O)NCCc3ccccc3)c2C2CCN(C(=O)OC(C)(C)C)CC2)c(C)c1	-20.9%	25.1µM*
Cc1nc2c(-c3ccccc3)c(C)[nH]n2c(=O)c1Cc1ccc(C(C)C)cc1	79.4µM*	i
Oc1c(Cl)cc(Cl)cc1C=Nc1cccc2ccccc12	-12.4%	i
Cc1ccc(C)c(N2CCN(CCCNC(=O)c3cnn(-c4cccc(Cl)c4)c3C3CCN(C(=O)OC(C)(C)C)CC3)CC2)c1	-20.1%	35.5µM*
COc1ccc(-c2nc3ccccc3n2Cc2ccc(C(C)C)cc2)cc1	-3.9%	?
Cc1cccc(OCCCSc2nc(-c3ccc(C(C)(C)C)cc3)nc3cc(=O)[nH]n23)c1C	-20.8%	?
CCOc1ccc(C(=O)c2cn(CC(=O)Nc3ccc4c(c3)OCO4)c3ccc(OC)cc3c2=O)cc1	-16.3%	44.7µM*
O=C(CSc1cccc2cccnc12)NNC(=O)C(c1ccccc1)c1ccccc1	-11.8%	i
Cc1ccc(S(=O)(=O)c2cn(C)c3cc(N4CCCC4)c(F)cc3c2=O)c(C)c1	3.4%	i
COc1ccc(CNC(=O)c2nn(C)c3c2CS(=O)(=O)c2ccccc2-3)cc1	-1.4%	i
Cc1ccc(C)c(C(=O)CSc2cccc3cccnc23)c1	-9.2%	35.5µM*
Cc1cccc(N2CCN(CC(=O)Nc3nncs3)CC2)c1C	4.1%	i
Cc1ccc(C)c(CNC(=O)C2CCCCN2S(=O)(=O)c2ccc(F)cc2)c1 (stereo unspecified)	?	i
Cc1cccc(N2CCN(c3ncnc4onc(C)c34)CC2C)c1 (stereo unspecified)	0.7%	i
SMILES	UDG counterscr	AID inhibitor
Cc1ccc(CSc2nnnn2-c2c(C)n(C)n(-c3ccccc3)c2=O)cc1	0.5%	i
CC(=O)N1CCc2c(sc3c2c(=O)n(Cc2ccccc2)c(=O)n3Cc2ccccc2F)C1	-18.0%	?
Cc1ccc(C)c(N2CCN(CCCNC(=O)c3ccc4nc(N5CCCCC5)sc4c3)CC2)c1	-10.6%	39.8µM*
COc1cc(NC(=O)CSc2nc(-c3ccc(C)cc3)nc3c2Cc2ccccc2O3)cc(OC)c1	-17.3%	i
COc1ccc(CNc2oc(/C=C/c3cccc(OC)c3)nc2C#N)cc1	89.1µM*	i
CCOc1ccc(NC(=O)CC(C)C)c2cccnc12	-4.3%	i
CCCC(=O)Nc1ccc(C(=O)OC/C(=N/O)c2ccc(OC)cc2)cc1	3.4%	i
CCc1ccc(NC(=S)N(Cc2ccccc2)Cc2cccs2)cc1	-12.7%	i
COc1ccc(OC)c(CNC(=O)c2nn(C)c3c2CS(=O)(=O)c2ccccc2-3)c1	-3.1%	39.8µM*
COCCNC(=O)/C(C#N)=C\c1cccc(C(F)(F)F)c1	0.8%	i
COc1ccc(-c2c3c(=O)n(C)c(=O)n(C)c3c3n2-c2ccccc2NC3c2ccccc2OC)cc1 (stereo unspecified)	79.4µM*	?
C/C(=N\NC(=O)c1cccc2ccccc12)c1ccc(C)s1	-1.8%	i
CCCCSCCCNC(=O)C1CCN(Cc2nc(-c3cccc(Br)c3)oc2C)CC1	?	i
Cc1ccc(C)c(-c2csc(NC(=O)CSc3nc4ccccc4o3)n2)c1	9.7%	i
Cc1cc(C)n(-c2nc3ccccc3nc2N2CCN(C(=O)c3ccccc3)CC2)n1	11.7%	i
COc1ccccc1Cn1cc(C(=O)c2ccc(Cl)cc2)c(=O)c2ccccc21	15.6%	i
CCN(CC)C(=O)CSc1n[nH]c(=O)c2cc(-c3ccc(OC)c(OC)c3)nn12	-4.7%	i
O=C(CCc1c[nH]c2ccccc12)N(CC(F)(F)F)C1CC1	-7.3%	i
